Measured values from the supplement of paper PMC12494721.
Counter-ions that a name gives are not always drawn.

Experiments:
Conditions in all cases: incubation time: 27 h, anaerobic, 37 °C;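 for the amine columns active = adjusted P below 0.05 in both replicates with a change the same way and a mean fold change under 0.8 or over 1.25; inactive = the rest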
[1] = tested on: Clostridium sporogenes DSM 1664; experiment: growth (OD595) fold change vs plate DMSO controls (fold change (ratio)); higher = more growth
Procedure, shortened: (§1)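 Growth is expressed as the fold change relative to the median of the DMSO control wells on each plate. Cultures in mGAM were grown anaerobically in 96-well plates for 27 h at 37 °C, shaken, and read at 595 nm. Readings were blank-subtracted, corrected for compound background with 20 µM compound solutions in water, and converted to OD with a calibration factor of 5. Fold changes above 1.5 were set to NA, and each value is the mean of 2 biological replicates.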

Escherichia coli IAI1 [2] = experiment: as above
Procedure, shortened: as §1

[3] = tested on: Klebsiella aerogenes DSM 30053; experiment: as above
Procedure, shortened: as §1

[4] = tested on: Ruminococcus gnavus DSM 108212; experiment: as above
Procedure, shortened: as §1

[5] = tested on: Klebsiella aerogenes DSM 30053; experiment: fold change of Histamine concentration vs plate DMSO controls (fold change (ratio)); higher = more amine produced, active = hit call of the paper (significant change in both replicates, either direction)
Procedure, shortened: (§2)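 Anaerobic mGAM cultures of four gut bacterial strains were grown at 37 °C for 27 h in 80 µL wells, starting at OD 0.1 before 1:1 dilution. Compounds were at 20 µM final (sweeteners 50 µM). Whole cultures were extracted with cold acetonitrile/methanol containing 0.1% formic acid and centrifuged. Amines were quantified by LC–triple-quadrupole MS (dynamic MRM) against external calibration curves and drift-corrected within batch. Each value is the fold change versus plate DMSO controls, averaged over 2 biological replicates.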

[6] = tested on: Clostridium sporogenes DSM 1664; experiment: fold change of Tryptamine concentration vs plate DMSO controls (fold change (ratio)); higher = more amine produced, active = hit call of the paper (significant change in both replicates, either direction)
Procedure, shortened: as §2

[7] = tested on: Ruminococcus gnavus DSM 108212; experiment: as above
Procedure, shortened: as §2

Escherichia coli IAI1 [8] = experiment: fold change of Putrescine concentration vs plate DMSO controls (fold change (ratio)); higher = more amine produced, active = hit call of the paper (significant change in both replicates, either direction)
Procedure, shortened: as §2

[9] = tested on: Klebsiella aerogenes DSM 30053; experiment: as above
Procedure, shortened: as §2

Escherichia coli IAI1 [10] = experiment: fold change of Cadaverine concentration vs plate DMSO controls (fold change (ratio)); higher = more amine produced, active = hit call of the paper (significant change in both replicates, either direction)
Procedure, shortened: as §2

[11] = tested on: Klebsiella aerogenes DSM 30053; experiment: as above
Procedure, shortened: as §2

[12] = tested on: Ruminococcus gnavus DSM 108212; experiment: fold change of 2-Phenylethylamine concentration vs plate DMSO controls (fold change (ratio)); higher = more amine produced, active = hit call of the paper (significant change in both replicates, either direction)
Procedure, shortened: as §2

| Compound | growth [1] | growth (Escherichia coli IAI1 [2]) | growth [3] | growth [4] | fold change of Histamine concentration [5] | fold change of Tryptamine concentration [6] | fold change of Tryptamine concentration [7] | fold change of Putrescine concentration (Escherichia coli IAI1 [8]) | fold change of Putrescine concentration [9] | fold change of Cadaverine concentration (Escherichia coli IAI1 [10]) | fold change of Cadaverine concentration [11] | fold change of 2-Phenylethylamine concentration [12] |
| --- | --- | --- | --- | --- | --- | --- | --- | --- | --- | --- | --- | --- |
| CC1(C)S[C@@H]2[C@H](NC(=O)[C@H](N)c3ccccc3)C(=O)N2[C@H]1C(=O)OC1OC(=O)c2ccccc21 (some centres not stated) [Talampicillin hydrochloride] (20 µM) | 0 | 0.00609 | 0.378 | 0.146 | 0.797 (active) | 0.0102 (active) | 0.0823 (active) | 0.252 (active) | 0.971 (inactive) | 0.867 (inactive) | 1.13 (inactive) | 0.0586 (active) |
| CN(C/C=C/c1ccccc1)Cc1cccc2ccccc12 [Naftifine hydrochloride] (20 µM) | 1.08 | 1.21 | 0.994 | 0.89 | 0.999 (inactive) | 0.99 (inactive) | 0.941 (inactive) | 1.08 (inactive) | 0.996 (inactive) | 1.34 (active) | 0.99 (inactive) | 1.01 (inactive) |
| CC1(C)S[C@@H]2[C@H](NC(=O)Cc3ccccc3)C(=O)N2[C@H]1C(=O)O [Benzylpenicillin sodium] (20 µM) | 0 | 1.19 | 1.1 | 0 | 1.06 (inactive) | 0.05 (active) | 0.0412 (active) | 1.09 (inactive) | 1.04 (inactive) | 1.56 (active) | 1.03 (inactive) | 0.0471 (active) |
| CCC[C@@H]1C[C@@H](C(=O)N[C@@H]([C@H]2O[C@H](SC)[C@H](O)[C@@H](O)[C@H]2O)[C@H](C)Cl)N(C)C1 [Clindamycin hydrochloride] (20 µM) | 0.899 | 0.682 | 0.934 | 0.134 | 1.54 (inactive) | 0.0905 (active) | 0.136 (active) | 0.4 (inactive) | 0.537 (inactive) | 0.844 (inactive) | 0.932 (inactive) | 0.125 (active) |
| CC(C)COCC(CN(Cc1ccccc1)c1ccccc1)N1CCCC1 (configuration not stated) [Bepridil hydrochloride] (20 µM) | 0.909 | 0.996 | 1.11 | 0.654 | 0.937 (inactive) | 0.913 (inactive) | 0.743 (active) | 1.03 (inactive) | 1.01 (inactive) | 1.01 (inactive) | 1.01 (inactive) | 0.824 (inactive) |
| CN(C)c1cc(NC(=O)CNC(C)(C)C)c(O)c2c1C[C@H]1C[C@H]3[C@H](N(C)C)C(=O)C(C(N)=O)=C(O)[C@@]3(O)C(=O)C1=C2O [Tigecycline] (20 µM) | 0.926 | 1.12 | 1.18 | 1.19 | 0.865 (inactive) | 0.964 (inactive) | 1.08 (inactive) | 1.08 (inactive) | 0.991 (inactive) | 0.967 (inactive) | 1.03 (inactive) | 1.13 (inactive) |
